Molecules are shown by their SMILES. Counter-ions that a name gives are not always drawn. ± gives the standard deviation of the averaged measurements.

The experiment relates to Toxoplasma gondii RH (in HFF). The experiment in a line: parasite growth relative to the screen mean (all compounds = 100%); higher = less inhibition of parasite growth. As to conditions: 5 µM; 72 h; oxygen 21 %. The method, boiled down:
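Values give growth relative to the screen mean. The screen mean (all compounds) is set at 100%, and two screens were averaged. Compounds at 5 µM final were placed on confluent human foreskin fibroblasts, which were infected within 2 h with RH β-Gal–GFP Toxoplasma (MOI 1:5) and kept 72 h at 21% O2 before a CPRG β-Gal readout against in-plate standard curves.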
`CC#CCOC(=O)c1c(C)nc2sc3c(c2c1N)CCC(O)C3` (stereo not drawn) showed a parasite growth of 117.8 ± 0.28%.
With `O=C1CC2(CCCC2)CC(=O)N1CCCCNCC1COc2ccccc2O1` (stereo not drawn), the parasite growth was found to be 156 ± 5.8%.
Regarding `CCOC(=O)C1=C(C)NC(=S)NC1c1cccc(O)c1` (stereo not drawn) [Monastrol], the parasite growth worked out at 126 ± 29%.
`COc1ccc(Nc2ncnc3ccc(OC)cc23)cc1` [MPMQ hydrochloride] showed a parasite growth of 146 ± 14%.
For `O=C1NC(c2cccc([N+](=O)[O-])c2)=CCN1c1ccccc1O` [Icilin], the parasite growth was determined as 128 ± 36%.
The value for `COc1[nH]c2ccc(F)cc2c1C(=O)OCC1CCN(CCNS(C)(=O)=O)CC1.NS(=O)(=O)O` was 80.2 ± 32%; that for `COc1cc(-c2ccc(=O)[nH]n2)ccc1OC(F)F` [Zardaverine] was 103 ± 8.7%.
The value for `C1COC(NC(C2CC2)C2CC2)=N1` [Rilmenidine hemifumarate] was 125 ± 13%.
To `CC1=C(CC(=O)O)c2cc(F)ccc2/C1=C\c1ccc([S+](C)[O-])cc1` (stereo not drawn) [Sulindac] belongs 183 ± 34%.
`c1ccc(C(NCCNC(c2ccccc2)c2ccccc2)c2ccccc2)cc1` [AMN 082 dihydrochloride]: the parasite growth stood at 35.1 ± 15%.
For `COc1ccccc1N1CCN(CCN2C(=O)c3ccccc3C(C)(C)C2=O)CC1` [ARC 239 dihydrochloride], the parasite growth was found to be 108 ± 47%.
The value for `Cc1nn(-c2ccccc2)c(C)c1C=NN1CCN(Cc2ccccc2)CC1` was 141 ± 26%; that for `COC(=O)[C@H]1[C@H]2C[C@H]3c4[nH]c5ccccc5c4CCN3C[C@H]2CC[C@@H]1O` [Rauwolscine hydrochloride] was 167 ± 41%; that for `C[N+](C)(C)CC[N+]1(C)Cc2c(Cl)c(Cl)c(Cl)c(Cl)c2C1` [Chlorisondamine diiodide] was 168 ± 14%.
Take `CC1CCN=C(N)S1` (stereo not drawn) [AMT hydrochloride]: the parasite growth came to 70.6 ± 8.5%.
To `Oc1ccc(-c2nc3cc(O)cc(Br)c3o2)cc1` belongs 134 ± 20%; to `Cc1ccc(S(=O)(=O)/C=C/C#N)cc1`, 135 ± 27%; to `CC(=O)OCCNC(=O)c1cccnc1` [N-[2-(Acetoxy)ethyl]-3-pyridinecarboxamide], 117 ± 13%.
As to `CCc1cc(-c2n[nH]c(C)c2-c2ccc3c(c2)OCCO3)c(O)cc1O`, the parasite growth worked out at 215 ± 12%.
As for `C[C@@H](CN1CCC(n2c(=O)[nH]c3cc(Cl)ccc32)CC1)NC(=O)c1ccc2ccccc2c1`, the parasite growth came out at 5.93 ± 2.3%.
`COc1ccc(NC(=O)c2ccc(-c3ccc(-c4noc(C)n4)cc3C)cc2)cc1N1CCN(C)CC1` came in with a parasite growth of less than 0%.
On to `C=CC(=O)c1ccc2ccccc2c1`, for which the parasite growth came to 70.4 ± 7.8%.
The value for `CC(=O)N1CCN(c2ccc(OCC3COC(Cn4ccnc4)(c4ccc(Cl)cc4Cl)O3)cc2)CC1` (stereo not drawn) [Ketoconazole] was 186 ± 29%.
`O=C(Nc1ccccc1)c1cc([N+](=O)[O-])ccc1Cl` registered a parasite growth of 103 ± 18%.
Consider `CC1=NN(c2ccccc2)C(=O)C1`, for which the parasite growth is 133 ± 8.7%.
On to `CCCCCCC(=O)OC1CC(C)(C)NC(C)(C)C1` [TMPH hydrochloride], for which the parasite growth was found to be 123 ± 14%.
`c1nc(CC2CCNCC2)c[nH]1` [Immepip dihydrobromide] returned a parasite growth of 100.2 ± 0.4%.
The value for `O=C(NCCO[N+](=O)[O-])c1cccnc1` [Nicorandil] was 109 ± 12%.
Take `O/N=C/c1ccc(-c2ccc(O)c(F)c2)c(Cl)c1O`: the parasite growth is less than 0%.
The value for `C/N=C(/NC#N)NCCSCc1csc(NC(=N)N)n1` [Tiotidine] was 122 ± 30%; that for `O=C(O)C1=CCNCC1` [Isoguvacine hydrochloride] was 130 ± 9.5%; that for `O=Nc1ccc(O)c2ncccc12` was less than 0%.
The value for `Oc1cc2c(cc1O)CN(C(=S)NCCc1ccc(Cl)cc1)CCC2` [Capsazepine] was 150 ± 30%; that for `O=C1N(c2ccccc2)c2ccccc2C1(Cc1ccncc1)Cc1ccncc1` [Linopirdine dihydrochloride] was 56.5 ± 15%; that for `c1cc2c(cc1C1CCCCC1)c1c3n2CCNC3CCC1` (stereo not drawn) [Tetrindole mesylate] was 13.2 ± 2.2%.
To `N=C(N)NC(=O)Cc1c(Cl)cccc1Cl` [Guanfacine hydrochloride] belongs 162 ± 45%; to `CC1(C)C(=O)NC2=C1C(=O)C(=O)c1ccccc12`, less than 0%.
The compound `O=c1[nH]c2cc(C(F)(F)F)c(N3CCOCC3)cc2n(CP(=O)(O)O)c1=O` gave a parasite growth of 118 ± 4%.

Source of the values: the supplement of paper PMC4894684.
